Pf growth 96h – Primary qHTS for delayed death inhibitors of the malarial parasite plastid, 96 hour incubation. P. falciparum luciferase reporter growth, 96 h. Potency, µM (top dose mostly 28.7 µM), for inactives: at the highest dose activity change, negative = inhibition, hits mostly inhibitors. 320,000 tested, 6.9% active. AID 504834, 2011; active means well fitted inhibition curve with a large enough effect; inconclusive means small, poorly fitted or top-dose-only effect, or another doubt; inactive means no such curve, though single readings can be large or run the other way; further: potency means the concentration at half of the fitted maximal effect; on the % scale 0 is the no-effect control and ±100 the full control effect
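Erythrocytes infected with luciferase-expressing P. falciparum were dispensed at 2% hematocrit and 0.05% parasitemia (final), then incubated with compounds 96 hours at 37 C in 5% CO2. Luminescence after detection reagent addition reported growth.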
Pf growth 48h – Primary qHTS for delayed death inhibitors of the malarial parasite plastid, 48 hour incubation. Potency, µM (doses to about 28.7 µM), for inactives: at the highest dose activity change, negative = inhibition, most hits filed as inhibitors. P. falciparum luciferase growth in erythrocytes, 48 h. 310,000 tested, 5.9% active; active means well fitted inhibition curve with a large enough effect; inconclusive means small, poorly fitted or top-dose-only effect, or another doubt; inactive means no such curve, though single readings can be large or run the other way; further: potency means the concentration at half of the fitted maximal effect; on the % scale 0 is the no-effect control and ±100 the full control effect
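Luminescence readout; reporter = integrated firefly luciferase in P. falciparum. RBC culture at 2% hematocrit, 0.1% parasitemia final, 37 C/5% CO2; decreased signal taken as growth inhibition.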
NS1 function inh – qHTS Assay for Inhibitors of Influenza NS1 Protein Function. Potency, µM (top dose mostly 46.1 µM), inactives show at the top dose activity, positive = more growth. 270,000 tested, 0.4% active; further: potency means the concentration at half of the fitted maximal effect; actives are rising curves; nearly all actives have a fitted effect of over 50% in size
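Recovery from NS1-induced slow growth read by OD600 in budding yeast switched to galactose assay medium (pH 6.0, -URA) at 1:100 dilution. Compound 23 nl per well; the matching strain lacking NS1 serves as control.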
Shiga inhibitor – A qHTS for Small Molecule Inhibitors of Shiga Toxin; Vero cells, Shiga toxin protein synthesis inhibition reporter; 290,000 tested, 9.2% active; inhibition, % at 38.7 µM; in the data active means inhibition mostly above about 28%, no sharp cut-off; inactive means mostly below about 43%; further: 0% is about no effect
CHX counter-1 – Cycloheximide Counterscreen for Small Molecule Inhibitors of Shiga Toxin. 300,000 tested, 12% active. max response, %. cell reporter, cycloheximide protein synthesis inhibition counterscreen; in the data active means max response mostly above about 13%, no sharp cut-off; inactive means mostly below about 14%; further: read at 38.3 µM for the half of the compounds with a filed dose; 0% is about no effect
SARS PLP yeast – qHTS of Yeast-based Assay for SARS-CoV PLP | 330,000 tested, 0.19% active | AID 485353, 2010 | S. cerevisiae expressing SARS-CoV PLpro, growth rescue | Potency, µM (series often up to 32.9 µM), for inactives: top-dose activity, positive = growth rescue, actives largely listed as activators; further: potency means the concentration at half of the fitted maximal effect; 0% is about no effect; nearly all actives have a fitted effect of over 55% in size
CHX counter-2 – Cycloheximide Counterscreen for Small Molecule Inhibitors of Shiga Toxin (Confirmatory); Potency, µM (titrated, usually from 38.3 µM), for inactives: at the highest dose activity (activation), most hits filed as activators; Cycloheximide counterscreen, protein synthesis reporter, Shiga toxin assay; 510 tested, 3% active; shares compounds with Shiga inhibitor; further: potency means the concentration at half of the fitted maximal effect; 0% is about no effect
Starred values were filed as active, the others as inactive; ? = inconclusive; . = not tested or not shown; + = active, no number; [ ] = remark or other dose. Hits are enriched below; roughly 21% of the tested compounds scored in any of these assays. Unless noted, the call rests on the fitted dose curve.

SMILES	Pf growth 96h	Pf growth 48h	NS1 function inh	Shiga inhibitor	CHX counter-1	SARS PLP yeast	CHX counter-2
CCN(C1CCCCC1)S(=O)(=O)c1ccc(S(=O)(=O)NCc2ccncc2)cc1	?	?	-10%	39*	1	8%	-4%
CSc1nc(C)c2cc(C)oc2n1	0.37µM*	16%	-15%	71*	-3	3%	-2%
c1ccc(C(Cc2nc(-c3cccnc3)no2)c2ccccc2)cc1	?	?	-18%	9	-1	-5%	.
CCOC(=O)c1c(NC(=O)CN2CCOCC2)sc(C(=O)NC)c1C	?	.	-4%	-26	8	1%	.
COc1ccccc1CNC(=O)c1csc2c1CCCC2	17%	21%	.	39*	6	-6%	3%
COc1ccc(C/C(O)=C(\C#N)c2nc3ccccc3s2)cc1	0%	3%	-16%	34*	1	-7%	-3%
CCCc1cc(=O)oc2c(C)c(O[C@@H]3O[C@H](CO)[C@@H](O)[C@H](O)[C@H]3O)ccc12	28%	39%	0%	0	1	1%	.
CC(C)C[C@@H](COc1ccccc1)N1CCN(CCc2ccccc2)CCC1=O	?	-10%	7%	3	0	1%	.
Cc1ccc(C(=O)CSc2nnnn2C(C)C)c(C)c1	52%	-8%	-8%	33*	1	-6%	0.32µM*
Cc1cc(=O)n2nc(N3CCCC(C(=O)NCCc4ccc(Cl)cc4)C3)sc2n1 (stereo not drawn)	?	-19%	1%	-5	-2	1%	.
N#CCOc1coc(CN2CCN(c3cccc(Cl)c3)CC2)cc1=O	?	3%	4%	-11	11	-8%	.
O=C(C1=C[C@@H](C2CC2)C[C@@H](OCCCCO)O1)N1CCN(Cc2ccccc2)CC1	-18%	-26%	4%	-7	-2	0%	.
COc1cc2c(c(OC)c1OC)-c1c(cc(OC)c(OC)c1OC)C[C@](C)(O)[C@@H](C)C2	?	39%	8%	49*	1	-4%	-1%
Cc1ccc2[nH]c(=O)c(CN(CCCN3CCOCC3)C(=O)Nc3ccc(Cl)cc3)cc2c1	0%	3.7µM*	-10%	48*	9	4%	0%
CCCC1CC(C)(/C(C)=N\NC(N)=S)OC1=O (stereo not drawn)	?	57%	-2%	-2	-4	3%	.
Cc1noc(C)c1C(=O)Nc1ccc2c(c1)CCC2	15µM*	24%	-9%	73*	8	.	-2%
Cc1oncc1-c1csc(-c2ccccc2Cl)n1	105%	19%	-12%	121*	9	-1%	?
Cc1cc(Cl)ccc1NC(=O)CN1CCC(C(O)(c2ccccc2)c2ccccc2)CC1	?	?	-21%	122*	-5	-6%	-2%
CN1C(=O)C(C)(C)c2cc(S(=O)(=O)NCC3CCC(C(=O)NCc4ccccc4)CC3)ccc21 (stereo not drawn)	16%	-19%	-5%	-4	-1	21%	.
Cc1ccc(N(CC(=O)NCc2ccco2)C(=O)CCC(=O)Nc2nccs2)c(C)c1	18%	-24%	7%	27*	9	-1%	-1%
C[C@H]1C[C@H]2[C@@H]3CCC4=CC(=O)C=C[C@]4(C)[C@@]3(Cl)[C@@H](O)C[C@]2(C)[C@@]1(O)C(=O)CO	?	9%	-4%	-5	-2	0%	.
COc1ccc(/C=C/c2nnc(NC(=O)CSc3ccc(Cl)cc3)s2)cc1	-10%	19%	3%	37*	8	-10%	?
c1cc2c(cc1Cn1cnnn1)OCO2	47%	3%	7%	158*	9	-2%	-2%
Cc1ccc(/C(O)=C2\C(=O)C(=O)N(c3cc(C)on3)C2c2cccc(Br)c2)cc1 (stereo not drawn)	143%	2%	?	39*	2	4%	-3%
COC(=O)c1nc(N)sc1-c1ccc(Cl)c(Cl)c1	37%	-5%	1%	2	-2	-1%	.
SMILES	Pf growth 96h	Pf growth 48h	NS1 function inh	Shiga inhibitor	CHX counter-1	SARS PLP yeast	CHX counter-2
Cc1cc(N(C)/N=C/c2ccccc2O)nc(-c2ccccc2O)n1	?	?	.	11	-3	-1%	.
CNC(=O)c1cccn(Cc2ccc(C(F)(F)F)cc2)c1=O	11%	0%	.	26*	6	-3%	-3%
Cc1cc2[nH]c(=O)c(=O)[nH]c2cc1S(=O)(=O)Nc1cccc(Cl)c1C	-2%	1%	-1%	-5	-1	-4%	.
CCCCN1C(=N)N([C@@H](CCC)CN2CCC[C@H]2CN2C(N)=NC[C@H]2C(C)C)C[C@H]1[C@H](C)CC	.	.	.	.	.	-3%	.
O=Cc1ccccc1-n1cncn1	19%	2%	1%	-10	-3	0%	.
COc1ccc(C(=O)CSc2nnc(C(CO)NC(=O)c3ccc(OC)cc3)n2C)cc1 (stereo not drawn)	.	-5%	-3%	64*	-2	6%	-3%
Cc1ccc(Oc2nn[nH]n2)cc1	27%	3%	-1%	47*	-2	-2%	2%
CC(C)(C)OC(=O)N[C@@H](Cc1ccccc1)C(=O)N[C@@H](CO)[C@H](O)[C@@H]1C[C@@H]1C(=O)NC1CC1	?	-1%	7%	4	-1	6%	.
CC1CC(C)CN(C(=O)C(NS(=O)(=O)c2ccc(Br)s2)c2ccccc2)C1 (stereo not drawn)	58%	?	-27%	+	9	-42%	1%
CCCn1nnc(NC(=O)COc2ccc(C3CCCCC3)cc2)n1	?	?	-49%	75*	-4	-8%	-1%
Cc1cc(=O)oc(C)c1C(=O)NCCNC(=O)c1c(C)cc(=O)oc1C	.	-1%	6%	-2	-5	0%	.
COc1ccccc1CN(Cc1cccnc1)S(=O)(=O)c1ccc(-n2cnnn2)c(OC)c1	8.3µM*	?	-12%	47*	1	19%	-2%
NCCCC(N)CC(=O)NCC1NC(=O)C(CO)NC(=O)C(N)CNC(=O)C(C2CCN=C(N)N2)NC(=O)/C(=C/NC(N)=O)NC1=O (stereo not drawn)	-20%	1%	.	.	.	.	.
Cc1cnc(NC(=O)c2c(Cl)cnn2C)s1	10%	28%	-7%	40*	6	-8%	1%
CCCCNC(=O)c1ccc2c(c1)ncn2C1CCCCC1	?	?	-3%	-4	12	5%	.
COc1ccc(/C=C/C(=O)c2ccc3c(c2)OCO3)cc1OC	-2%	16%	.	.	.	4%	.
COc1ccc(CC(=O)Nc2ccc(C(C)=O)cc2)cc1	-15%	-25%	2%	45	28*	1%	.
